Tests used:
Assay in all cases: log2 ratio of Biotin-Ahx-Ub-VS probe labelling (fragment/DMSO); higher = less target engagement (more negative = stronger competition), active = hit call of the paper (q ≤ 0.05, log2 ratio ≤ -1)
Settings in all cases: compound concentration: 200 uM; treatment time: 3 h
USP34 = USP34 (UniProt Q70CQ2)
Outline: (§1)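 Average log2 ratios of fragment over vehicle were obtained by unpaired t-test from global-median-normalised Spectronaut label-free quantities. Proteins with ≥2 unique peptides were included. HEK293T lysate (495 µg per sample) was treated in triplicate with fragment at 200 µM or vehicle for 3 h, then with Biotin-Ahx-Ub-VS at 0.5 µM final for 1 h, and labelled DUBs were NeutrAvidin-enriched and run by diaPASEF LC-MS/MS.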

USP36 = target: T1, USP36 (UniProt Q9P275)
T1 sequence (whole entry): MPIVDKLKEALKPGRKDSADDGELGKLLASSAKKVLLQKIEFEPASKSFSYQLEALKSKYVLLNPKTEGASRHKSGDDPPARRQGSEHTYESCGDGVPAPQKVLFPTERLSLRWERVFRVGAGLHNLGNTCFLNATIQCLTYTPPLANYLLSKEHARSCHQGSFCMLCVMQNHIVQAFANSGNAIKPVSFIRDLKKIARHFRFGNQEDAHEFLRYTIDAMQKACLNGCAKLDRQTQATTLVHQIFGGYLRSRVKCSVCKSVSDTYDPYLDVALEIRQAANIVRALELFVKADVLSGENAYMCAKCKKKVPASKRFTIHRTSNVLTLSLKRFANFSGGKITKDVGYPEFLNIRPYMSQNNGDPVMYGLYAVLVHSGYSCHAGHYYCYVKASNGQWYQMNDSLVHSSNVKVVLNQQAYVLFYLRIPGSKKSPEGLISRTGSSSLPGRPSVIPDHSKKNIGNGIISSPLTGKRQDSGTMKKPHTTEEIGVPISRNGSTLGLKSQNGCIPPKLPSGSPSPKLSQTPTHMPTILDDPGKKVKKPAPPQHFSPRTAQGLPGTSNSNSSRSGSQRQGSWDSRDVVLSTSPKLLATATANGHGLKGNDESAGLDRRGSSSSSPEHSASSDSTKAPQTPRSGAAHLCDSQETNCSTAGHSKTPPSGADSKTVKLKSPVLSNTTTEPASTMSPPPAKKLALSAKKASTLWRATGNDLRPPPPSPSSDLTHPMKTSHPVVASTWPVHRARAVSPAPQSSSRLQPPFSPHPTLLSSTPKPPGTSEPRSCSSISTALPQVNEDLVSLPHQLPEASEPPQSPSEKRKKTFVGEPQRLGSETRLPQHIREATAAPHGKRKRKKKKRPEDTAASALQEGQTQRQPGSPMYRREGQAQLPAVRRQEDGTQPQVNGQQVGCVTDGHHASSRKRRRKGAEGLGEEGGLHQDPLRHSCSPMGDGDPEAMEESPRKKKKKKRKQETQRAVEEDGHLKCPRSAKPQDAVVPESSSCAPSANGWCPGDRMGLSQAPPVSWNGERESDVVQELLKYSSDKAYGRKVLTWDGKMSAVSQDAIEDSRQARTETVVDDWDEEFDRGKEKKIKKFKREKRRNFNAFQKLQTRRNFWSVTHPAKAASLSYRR
Outline: as §1

USP38 = target: T2, USP38 (UniProt Q8NB14)
T2 sequence (whole entry): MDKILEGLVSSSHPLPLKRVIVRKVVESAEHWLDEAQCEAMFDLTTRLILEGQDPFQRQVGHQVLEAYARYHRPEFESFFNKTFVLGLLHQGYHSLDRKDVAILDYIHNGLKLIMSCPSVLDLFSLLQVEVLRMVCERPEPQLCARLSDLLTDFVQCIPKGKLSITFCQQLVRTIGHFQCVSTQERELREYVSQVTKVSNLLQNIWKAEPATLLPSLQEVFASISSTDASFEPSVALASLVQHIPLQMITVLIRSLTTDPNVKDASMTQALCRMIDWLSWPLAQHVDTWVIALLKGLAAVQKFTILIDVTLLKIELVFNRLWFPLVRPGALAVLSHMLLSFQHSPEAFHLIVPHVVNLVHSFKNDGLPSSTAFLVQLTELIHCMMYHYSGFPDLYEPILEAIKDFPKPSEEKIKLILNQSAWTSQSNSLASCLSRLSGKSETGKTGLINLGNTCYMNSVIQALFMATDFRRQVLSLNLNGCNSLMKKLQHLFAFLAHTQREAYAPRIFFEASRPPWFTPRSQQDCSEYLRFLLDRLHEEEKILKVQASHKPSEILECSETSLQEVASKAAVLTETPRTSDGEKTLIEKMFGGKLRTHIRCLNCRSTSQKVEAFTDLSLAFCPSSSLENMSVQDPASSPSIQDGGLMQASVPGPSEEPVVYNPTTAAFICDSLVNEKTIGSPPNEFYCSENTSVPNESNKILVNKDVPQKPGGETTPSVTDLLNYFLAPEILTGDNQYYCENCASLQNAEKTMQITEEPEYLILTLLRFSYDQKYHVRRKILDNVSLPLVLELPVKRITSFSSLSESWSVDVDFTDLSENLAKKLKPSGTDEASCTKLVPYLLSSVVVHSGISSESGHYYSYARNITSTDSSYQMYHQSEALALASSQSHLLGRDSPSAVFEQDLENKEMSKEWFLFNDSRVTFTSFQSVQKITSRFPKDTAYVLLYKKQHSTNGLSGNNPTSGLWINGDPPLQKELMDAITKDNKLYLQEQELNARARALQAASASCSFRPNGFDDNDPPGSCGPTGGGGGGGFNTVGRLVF
Outline: as §1

USP39 = target: T3, USP39 (UniProt Q53GS9)
T3 sequence (whole entry): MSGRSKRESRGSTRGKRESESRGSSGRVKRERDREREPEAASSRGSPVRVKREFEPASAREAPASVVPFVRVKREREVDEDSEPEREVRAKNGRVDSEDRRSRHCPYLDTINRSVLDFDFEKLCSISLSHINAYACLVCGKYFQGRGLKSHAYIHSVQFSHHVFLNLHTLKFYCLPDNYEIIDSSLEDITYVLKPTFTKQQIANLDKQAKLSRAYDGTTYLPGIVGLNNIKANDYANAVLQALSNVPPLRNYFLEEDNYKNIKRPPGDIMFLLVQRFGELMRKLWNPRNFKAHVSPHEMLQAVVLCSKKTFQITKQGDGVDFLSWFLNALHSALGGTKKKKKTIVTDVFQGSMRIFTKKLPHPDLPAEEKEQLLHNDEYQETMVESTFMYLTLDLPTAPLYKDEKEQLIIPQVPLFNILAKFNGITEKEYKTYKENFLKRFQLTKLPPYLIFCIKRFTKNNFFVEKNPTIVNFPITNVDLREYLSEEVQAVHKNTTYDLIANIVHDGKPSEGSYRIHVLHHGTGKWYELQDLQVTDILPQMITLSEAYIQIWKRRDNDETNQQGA
Outline: as §1

USP4 = target: T4, USP4 (UniProt Q13107)
T4 sequence (whole entry): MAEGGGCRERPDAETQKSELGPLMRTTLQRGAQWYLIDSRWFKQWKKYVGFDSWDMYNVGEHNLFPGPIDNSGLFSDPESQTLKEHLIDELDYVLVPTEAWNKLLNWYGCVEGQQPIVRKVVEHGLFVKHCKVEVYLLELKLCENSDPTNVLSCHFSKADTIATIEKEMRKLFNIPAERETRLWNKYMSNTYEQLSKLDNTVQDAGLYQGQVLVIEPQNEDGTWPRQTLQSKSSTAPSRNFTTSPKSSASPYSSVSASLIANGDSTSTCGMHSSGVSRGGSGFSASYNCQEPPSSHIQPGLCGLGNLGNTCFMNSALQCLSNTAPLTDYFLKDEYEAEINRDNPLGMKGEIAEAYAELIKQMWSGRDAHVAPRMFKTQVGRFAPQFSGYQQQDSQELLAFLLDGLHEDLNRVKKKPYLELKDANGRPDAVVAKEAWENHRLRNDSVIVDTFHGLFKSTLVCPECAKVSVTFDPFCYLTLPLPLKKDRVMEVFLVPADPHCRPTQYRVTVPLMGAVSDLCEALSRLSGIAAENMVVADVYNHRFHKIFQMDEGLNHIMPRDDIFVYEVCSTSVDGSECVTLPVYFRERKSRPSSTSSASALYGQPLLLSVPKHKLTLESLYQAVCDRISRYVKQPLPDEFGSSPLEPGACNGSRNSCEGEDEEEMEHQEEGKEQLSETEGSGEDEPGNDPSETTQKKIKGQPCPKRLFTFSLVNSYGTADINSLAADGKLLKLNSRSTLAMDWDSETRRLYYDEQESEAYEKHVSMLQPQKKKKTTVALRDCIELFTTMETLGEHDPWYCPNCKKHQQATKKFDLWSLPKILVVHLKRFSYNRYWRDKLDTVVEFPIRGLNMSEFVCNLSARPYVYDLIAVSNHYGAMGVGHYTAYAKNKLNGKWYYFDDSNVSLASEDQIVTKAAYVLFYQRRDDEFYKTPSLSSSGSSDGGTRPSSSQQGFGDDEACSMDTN
Outline: as §1

Measured: log2 ratio of Biotin-Ahx-Ub-VS probe labelling

Sequence of USP34 (Q70CQ2 whole entry, the tested form may be a part): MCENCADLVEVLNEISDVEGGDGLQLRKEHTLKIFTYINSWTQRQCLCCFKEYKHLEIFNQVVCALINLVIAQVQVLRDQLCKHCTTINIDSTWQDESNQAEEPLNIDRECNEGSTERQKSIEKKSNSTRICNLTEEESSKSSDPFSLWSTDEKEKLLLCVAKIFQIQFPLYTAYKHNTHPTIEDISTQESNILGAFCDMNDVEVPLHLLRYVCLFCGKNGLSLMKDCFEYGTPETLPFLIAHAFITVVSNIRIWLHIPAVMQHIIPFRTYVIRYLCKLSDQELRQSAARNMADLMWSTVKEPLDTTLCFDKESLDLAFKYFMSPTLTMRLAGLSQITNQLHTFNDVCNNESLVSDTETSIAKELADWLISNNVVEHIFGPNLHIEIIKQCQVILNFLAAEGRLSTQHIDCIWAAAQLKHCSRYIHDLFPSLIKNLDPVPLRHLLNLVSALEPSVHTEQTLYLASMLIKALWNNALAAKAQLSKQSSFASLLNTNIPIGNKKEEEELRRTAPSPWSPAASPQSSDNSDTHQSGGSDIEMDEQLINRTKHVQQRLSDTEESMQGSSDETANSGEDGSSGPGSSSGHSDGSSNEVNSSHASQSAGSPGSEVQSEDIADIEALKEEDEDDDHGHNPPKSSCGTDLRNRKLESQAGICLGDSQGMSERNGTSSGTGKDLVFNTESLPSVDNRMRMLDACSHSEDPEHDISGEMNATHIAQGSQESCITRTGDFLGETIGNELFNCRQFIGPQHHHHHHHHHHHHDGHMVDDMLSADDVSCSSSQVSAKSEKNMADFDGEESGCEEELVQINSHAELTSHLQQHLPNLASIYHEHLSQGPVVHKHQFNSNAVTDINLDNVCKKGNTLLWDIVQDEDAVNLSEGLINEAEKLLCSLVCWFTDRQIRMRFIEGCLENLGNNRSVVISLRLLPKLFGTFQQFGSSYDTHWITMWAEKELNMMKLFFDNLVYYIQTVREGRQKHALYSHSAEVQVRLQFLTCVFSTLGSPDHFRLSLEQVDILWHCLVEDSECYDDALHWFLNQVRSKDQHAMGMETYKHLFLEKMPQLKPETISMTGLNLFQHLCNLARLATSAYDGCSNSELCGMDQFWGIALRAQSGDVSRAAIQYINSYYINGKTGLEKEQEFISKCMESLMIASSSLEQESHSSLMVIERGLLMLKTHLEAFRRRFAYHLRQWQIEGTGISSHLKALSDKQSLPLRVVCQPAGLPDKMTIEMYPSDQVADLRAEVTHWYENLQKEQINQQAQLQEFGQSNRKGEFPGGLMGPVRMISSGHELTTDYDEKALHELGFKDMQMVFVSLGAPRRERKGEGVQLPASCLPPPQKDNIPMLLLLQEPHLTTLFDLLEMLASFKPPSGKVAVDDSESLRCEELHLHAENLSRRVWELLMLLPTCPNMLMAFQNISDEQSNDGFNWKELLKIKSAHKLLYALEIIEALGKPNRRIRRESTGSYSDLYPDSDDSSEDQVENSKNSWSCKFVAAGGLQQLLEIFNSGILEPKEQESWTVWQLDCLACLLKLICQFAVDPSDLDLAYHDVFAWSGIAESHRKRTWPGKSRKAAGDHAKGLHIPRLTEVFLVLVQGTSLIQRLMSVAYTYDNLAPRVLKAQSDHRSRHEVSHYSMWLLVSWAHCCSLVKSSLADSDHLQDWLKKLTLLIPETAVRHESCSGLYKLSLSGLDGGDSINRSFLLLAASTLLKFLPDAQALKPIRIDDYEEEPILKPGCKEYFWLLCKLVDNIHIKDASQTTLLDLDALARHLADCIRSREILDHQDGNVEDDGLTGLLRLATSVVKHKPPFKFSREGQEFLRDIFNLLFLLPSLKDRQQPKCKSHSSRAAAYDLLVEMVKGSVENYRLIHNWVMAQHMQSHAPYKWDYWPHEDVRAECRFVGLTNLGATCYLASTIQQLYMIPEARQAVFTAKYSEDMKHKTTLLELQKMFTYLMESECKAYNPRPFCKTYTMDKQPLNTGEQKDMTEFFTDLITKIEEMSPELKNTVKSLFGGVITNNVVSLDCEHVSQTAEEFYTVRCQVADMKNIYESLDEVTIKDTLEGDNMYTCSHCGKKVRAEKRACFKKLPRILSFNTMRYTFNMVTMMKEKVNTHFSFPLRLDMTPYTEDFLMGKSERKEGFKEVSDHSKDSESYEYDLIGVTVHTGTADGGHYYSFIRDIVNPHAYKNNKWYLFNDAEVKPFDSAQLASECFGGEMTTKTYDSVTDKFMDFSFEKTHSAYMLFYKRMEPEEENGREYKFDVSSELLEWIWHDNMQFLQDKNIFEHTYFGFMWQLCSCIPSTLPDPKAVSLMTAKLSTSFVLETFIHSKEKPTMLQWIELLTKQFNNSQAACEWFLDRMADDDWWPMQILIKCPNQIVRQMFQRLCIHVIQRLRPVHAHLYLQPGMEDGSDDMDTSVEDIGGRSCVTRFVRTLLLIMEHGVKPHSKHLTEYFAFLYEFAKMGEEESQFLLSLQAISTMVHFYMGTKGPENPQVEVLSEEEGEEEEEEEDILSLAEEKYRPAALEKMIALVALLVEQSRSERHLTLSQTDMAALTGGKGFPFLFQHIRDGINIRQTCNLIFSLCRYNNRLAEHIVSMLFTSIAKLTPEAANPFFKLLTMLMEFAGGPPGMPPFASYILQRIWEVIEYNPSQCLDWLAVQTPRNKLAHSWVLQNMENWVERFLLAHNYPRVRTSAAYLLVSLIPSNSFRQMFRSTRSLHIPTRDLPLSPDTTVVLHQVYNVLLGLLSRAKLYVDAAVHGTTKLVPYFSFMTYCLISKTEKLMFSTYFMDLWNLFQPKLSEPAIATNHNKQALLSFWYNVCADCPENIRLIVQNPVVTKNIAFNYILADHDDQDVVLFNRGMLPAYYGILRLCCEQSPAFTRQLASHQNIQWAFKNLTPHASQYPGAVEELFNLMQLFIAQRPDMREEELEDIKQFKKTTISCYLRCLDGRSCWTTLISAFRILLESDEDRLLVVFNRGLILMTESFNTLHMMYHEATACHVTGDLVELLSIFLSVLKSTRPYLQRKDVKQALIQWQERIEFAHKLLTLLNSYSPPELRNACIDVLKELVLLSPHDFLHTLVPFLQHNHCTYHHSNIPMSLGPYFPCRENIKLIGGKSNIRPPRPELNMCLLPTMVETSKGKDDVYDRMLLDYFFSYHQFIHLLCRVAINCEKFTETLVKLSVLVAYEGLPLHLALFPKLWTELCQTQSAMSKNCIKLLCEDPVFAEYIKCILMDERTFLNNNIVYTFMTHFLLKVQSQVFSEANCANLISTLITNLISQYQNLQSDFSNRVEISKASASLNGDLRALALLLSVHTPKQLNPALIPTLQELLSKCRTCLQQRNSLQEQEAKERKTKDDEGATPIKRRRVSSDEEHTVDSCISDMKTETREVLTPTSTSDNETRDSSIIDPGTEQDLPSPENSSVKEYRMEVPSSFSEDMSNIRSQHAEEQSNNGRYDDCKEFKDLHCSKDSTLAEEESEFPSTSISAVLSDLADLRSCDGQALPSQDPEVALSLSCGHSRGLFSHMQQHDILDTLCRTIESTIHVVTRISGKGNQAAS

Cc1cc(Cl)ccc1NC(=O)CCl
inactive: USP34 -0.254 | USP36 -0.182 | USP38 -0.0702 | USP39 0.072 | USP4 -0.0162
